SKN-1 inh = inhibitors of C. elegans SKN-1. 0.49% of 360,000 active. inhibition, % at 21.8 µM. AID 624304. C. elegans VP596 Pgst-4::GFP/RFP ratio, acrylamide-induced, 24 h;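 active = interference check ratio from 0.5 to 1.5 plus GFP to RFP signal ratio inhibition reaching or exceeding a fixed threshold, cut at about 30% in these data, passing the limit was not always enough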
CHRM1 agonist = human M1 muscarinic receptor agonism | P11229 | CHO-K1 hM1, Fluo-8 calcium fluorescence, agonist mode; 0% DMSO, 100% acetylcholine EC100 | activation, % at 3 µM | 0.33% of 360,000 active;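 active = activation above the run's mean compound activation plus 3 SD, cut at about 16% in these data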;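 note: peak over basal fluorescence ratio within a 140 s kinetic read after compound addition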
Target sequence (P11229 whole entry, looked up): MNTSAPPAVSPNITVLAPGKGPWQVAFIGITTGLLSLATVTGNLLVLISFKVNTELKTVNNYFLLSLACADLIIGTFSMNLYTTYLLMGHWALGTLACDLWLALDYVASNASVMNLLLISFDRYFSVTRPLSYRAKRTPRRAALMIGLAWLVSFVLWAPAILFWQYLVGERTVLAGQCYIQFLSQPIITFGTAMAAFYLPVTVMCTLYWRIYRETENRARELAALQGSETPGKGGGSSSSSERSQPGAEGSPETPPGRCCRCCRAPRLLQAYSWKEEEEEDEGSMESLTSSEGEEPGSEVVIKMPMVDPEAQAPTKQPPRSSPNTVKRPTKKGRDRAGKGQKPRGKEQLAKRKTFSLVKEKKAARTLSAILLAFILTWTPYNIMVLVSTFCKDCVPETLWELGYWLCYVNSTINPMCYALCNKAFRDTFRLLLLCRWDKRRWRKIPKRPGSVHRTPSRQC
Myeloid diff 2 = compounds promoting myeloid differentiation; ER-HoxA9 myeloid progenitors, lysozyme-GFP differentiation, flow cytometry; calls only at 10 µM; 1% of 360,000 active; AID 624256;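 active = normalized GFP-positive differentiation at or above the plate's own cutoff, the solvent-only control mean plus 3 SD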;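 note: cells exposed to compound for four days before flow analysis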
CHRM1 PAM = potentiates human M1 receptor response to acetylcholine. CHO-K1 hM1, Fluo-8 calcium fluorescence, ACh EC20; 0% = ACh EC20, 100% = maximal ACh. 0.088% of 360,000 active. AID 588819. activation, % at 3 µM. P11229; in the data active = activation above about 19%, passing the limit was not always enough
CHRM1 antagonist = antagonists of human M1 muscarinic receptor; CHO-K1 hM1, Fluo-8 calcium fluorescence, ACh EC80 antagonist; 1.3% of 360,000 active; P11229; inhibition, % at 3 µM;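 active = percent inhibition above its own plate's cutoff, namely the mean of that plate's compound wells plus 3 SD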;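 note: peak over basal fluorescence ratio during 140 s after agonist addition; 0% = ACh EC80 plus DMSO and 100% = DMSO alone without agonist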
ATG4B inh = inhibitors of human ATG4B cysteine protease; Q9Y4P1; ATG4B cleavage of LC3-PLA2, NBD-HPC fluorescence, 1 h; inhibition, % at 8.33 µM; 0.51% of 340,000 active; AID 504462; in the data active = inhibition above about 40%
The depositor's hits bear a star; i = inactive; / = no result shown; + = active, no number; ! = not active in a repeat. Most compounds without a hit are left out; they make up all but 3.5% or so of the library.

SMILES | SKN-1 inh | CHRM1 agonist | Myeloid diff 2 | CHRM1 PAM | CHRM1 antagonist | ATG4B inh
CN(C)Cc1ccc(F)cc1Sc1ccc(Cl)cc1Cl | 7 | -10 | i | -22 | 52* | 15
CC(C)OC(=O)CSc1nnnn1-c1ccc2c(c1)OCCO2 | 45* | -6 | i | -8 | 17 | 1
Clc1ccc2c(N/N=C/c3cccnc3)ccnc2c1 | 4 | -11 | i | -1 | -4 | -4
CSC1SCC2C(=O)N(C)C(C(C)C)C(=O)OCC(NC(=O)c3cnc4ccccc4n3)C(=O)NC(C)C(=O)N(C)C1C(=O)N(C)C(C(C)C)C(=O)OCC(NC(=O)c1cnc3ccccc3n1)C(=O)NC(C)C(=O)N2C (centres undefined) | 42* | -1 | / | 8 | -20 | -23
C#CCOCCOCCOCCNc1nc(N2CCN(C(=O)[C@H](CCCN=C(N)N)n3cc(C(N)[C@@H](C)CC)nn3)CC2)nc(N2CCN(C(=O)[C@H](CCC(=O)O)n3cc([C@@H](N)[C@H](C)CC)nn3)CC2)n1 (some centres undefined) | -5 | -5 | i | 7 | -12 | -6
CCOC(=O)CSc1ccc(C(=O)NCCN2CCOCC2)cc1[N+](=O)[O-] | 10 | -6 | i | -24 | 47* | -12
CC1(C)Cc2cccc(OCC(=O)Nc3ccccc3N3CCOCC3)c2O1 | 2 | -3 | i | -13 | 30* | 7
O=C(CN(C(=O)CCC(=O)Nc1ccccn1)C1CCCC1)NCc1ccccc1 | 18 | -3 | i | 3 | -1 | 1
CCc1ccc(NC(=O)CCCN2C(=S)NC(C)(C)CC2C)cc1 (centres undefined) | 0 | -8 | i | 4 | -6 | 5
C[C@@H](C(=O)N[C@@H](Cc1ccccc1)C(=O)O)n1nnc2ccccc2c1=O | -6 | -2 | i | 11 | -16 | -2
CC1Cc2ccccc2N1S(=O)(=O)c1cccc(C(=O)N2CCCCC2)c1 (centres undefined) | -2 | -2 | i | 1 | -9 | -4
NC(N)=Nc1nc2ccccc2o1 | -6 | -1 | i | 8 | -12 | 6
O=C(CSc1nnc(NC(=O)C2CC(=O)N(c3ccc(F)cc3)C2)s1)NCc1ccco1 (centres undefined) | 11 | -4 | i | 2 | -1 | 2
CC(C)Cc1ccc(C(C)C(=O)Nc2cccnc2)cc1 (centres undefined) | 7 | 13 | i | -15 | 32* | 8
CCOC(=O)c1ccc(NC(=O)NC2CC3CCC(C2)N3)cc1 (centres undefined) | -3 | -6 | i | -22 | 59* | -3
CCN1/C(=C/C(C)=O)Sc2ccc(OC)cc21 | 10 | -3 | i | 6 | -1 | -11
CCn1c(SCC(=O)Nc2ccc(NC(=O)c3cccs3)cc2)nnc1-c1cccnc1 | 35* | -3 | i | 1 | -32 | -5
CC(C)C[C@H]1CNC(=S)N1CC1CCN(CCC23CC4CC(CC(C4)C2)C3)CC1 | 10 | -10 | i | -31 | 88* | /
CCCCc1ccc(-c2csc(/C(C#N)=C\c3ccc(C)o3)n2)cc1 | 8 | -5 | i | 3 | -5 | 8
C[N+]1(CCCCCCC(=O)/C=N/O)CCCCCC1 | 2 | -4 | i | 0 | -2 | -12
COC(=O)NNC(=O)c1ccc(Cl)cc1Cl | 4 | -4 | i | 1 | -8 | -5
Fc1ccc(-c2cc(C(F)(F)C(F)F)[nH]n2)cc1 | -4 | 29* | i | -7 | 14 | 4
Cc1cccc(N2CCN(C(=O)C3CCN(S(=O)(=O)c4cccc5cccnc45)CC3)CC2C)c1 (centres undefined) | 11 | -1 | i | -20 | 26 | -11
COC(=O)[C@@]12CCCCN1[C@H](c1ccc(-c3ccc(OC)cc3)cc1)[C@H]1C(=O)N(C)C(=O)[C@H]12 | 12 | -5 | + | 6 | -6 | -5
Fc1ccccc1/C=C/c1ccc2ccccc2n1 | 88* | -4 | i | 6 | -4 | 19
SMILES | SKN-1 inh | CHRM1 agonist | Myeloid diff 2 | CHRM1 PAM | CHRM1 antagonist | ATG4B inh
CCC(C(=O)Nc1ccccc1OC)n1c(C(=O)OC)cc2ccsc21 (centres undefined) | 5 | -9 | + | -5 | -4 | -8
CCOC(=O)c1cc(C)n(CCCN2CCOCC2)c1C | 0 | -7 | i | -19 | 35* | -15
COCCN(C(=O)CSc1nc2ccc(C)cc2[nH]1)c1c(N)n(Cc2ccccc2)c(=O)[nH]c1=O | -4 | -5 | + | 10 | -4 | -6
O=C(CN1CCOCC1)Nc1nc(-c2ccc(Cl)cc2)cs1 | -12 | -1 | i | -2 | -3 | -1
Cc1ccc(Nc2nc3c(s2)CCC3)c(C)c1 | 6 | -6 | i | 4 | -8 | 0
O=C(c1cccc(OC2CCN(Cc3cccc(OCCO)c3)CC2)c1)N1CCCC1 | 13 | -6 | + | -11 | 4 | 20
O=C(Nc1ccccc1)C1=C[C@@H](c2ccc(C(F)(F)F)cc2)C[C@@H](OCCCCO)O1 | 10 | -8 | i | -1 | 1 | 7
COCC(=O)N1CCC(c2nc3ccccc3[nH]2)CC1 | -4 | 20* | i | 0 | -5 | /
CCCCCCSc1cc(-c2nc3cc(C)ccn3c2NCCCC)ccc1OC | 17 | -4 | +! | -1 | -4 | 6
O=C(O)c1ccc2nc(-c3ccco3)c(-c3ccco3)nc2c1 | 3 | -3 | i | 12 | -12 | -1
c1ccc(-c2csc(N3CCN(c4ccccn4)CC3)n2)cc1 | 47* | 1 | i | 3 | -27 | 8
Cc1ccc(S(=O)(=O)N(C)C)cc1NC(=O)COC(=O)C1CC(=O)N(c2ccc3c(c2)OCCO3)C1 (centres undefined) | 3 | -2 | i | 2 | -4 | 5
COc1nc(-c2ccccc2)nnc1-c1ccccc1 | 52* | -3 | i | -8 | 2 | -10
CCNc1nc(NC(C)C)nc(NS(=O)(=O)c2ccc(N)cc2)n1 | -1 | -2 | + | 8 | 3 | -3
N/C(=N\OC(=O)c1ccoc1)c1ccc(Br)cc1 | 63* | -2 | i | 9 | -9 | -3
C[C@]12c3[nH]c4ccc(Cl)cc4c3CCN1C(=O)[C@@H](CC(=O)NCCC1=CCCCC1)C[C@@H]2C(=O)N1CCCCC1 | 0 | -4 | i | 4 | -8 | -5
N/C(=N\OC(=O)/C=C/c1ccccc1)c1ccc(Cl)cc1 | 25 | -3 | i | 12 | -17 | -14
O=C(c1cccc(S(=O)(=O)N2CCN(c3ccc(F)cc3)CC2)c1)N1CCCC(C(F)(F)F)C1 (centres undefined) | -8 | -2 | i | -12 | 34* | 0
FC(F)(F)c1ccc(NC(=S)NC2CCCCC2)cc1 | 13 | -2 | + | -14 | 29 | 10
COc1ccc(/C=C/CN2CCN(CC(C)C)C(CCO)C2)cc1 (centres undefined) | 2 | -10 | i | -22 | 28* | 3
COc1ccc(NS(=O)(=O)c2cccc(C(=O)NNC(=O)CN3C(=O)NC(C)(C)C3=O)c2)cc1 | 20 | -2 | i | 5 | -5 | 6
Cc1c(N2C(=O)/C(=C/C3CC=CCC3)SC2=S)c(=O)n(-c2ccccc2)n1C (centres undefined) | -10 | -9 | i | -24 | 73* | 7
Cc1cccc(C)c1OCC(O)CN(Cc1ccccc1O)C1CCCCC1 (centres undefined) | 37* | -6 | i | 4 | -4 | 24
